# From PubChem BioAssay AID488857 (Sanford-Burnham Center for Chemical Genomics, 2010)
# In all, about 1,400 compounds went through this assay and about 560 (40%) were called active. So high a share suggests a set chosen from earlier hits. The list shows a part of the results. Unmarked numbers belong to inactive results.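 How the source made its calls: active means mean inhibition over duplicate tests at 10 µM above 50%; inactive means the rest.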
# Assay: ASC/caspase-1 reporter retest in S. cerevisiae at one dose, specificity check for NALP1 project (AID 488857)
# Conditions: S. cerevisiae ASC/Caspase-1, beta-galactosidase luminescence, 24 h; at 10 µM; stronger effect = higher value
row,Structure (SMILES),inhibition
1,O=C(Nc1cccc(O)c1)c1cc(-c2ccco2)on1,79.8% (active)
2,CCOC(=O)c1nc(C)sc1-c1ccnn1S(=O)(=O)c1ccc(C)cc1,45.4%
3,Cc1ccc(-c2csc3ncnc(Oc4cccc5ccc(C)nc45)c23)cc1,63% (active)
4,O=[N+]([O-])/C=C/c1ccc2c(ccn2Cc2ccccc2)c1,98.8% (active)
5,CCOc1oc(-c2ccc(OC)cc2)nc1C(F)(F)F,40.6%
6,O=C(COc1ccc(Cl)cc1)Nc1ccc2c(c1)CCC2,71.5% (active)
7,Cc1cccc(C)c1NC(=O)C(Cl)C(=O)c1ccccc1 (centres undefined),2.6%
8,CN1c2ccccc2-c2nc3ccccc3n2C1c1cccs1 (centres undefined),62.9% (active)
9,O=C(/C=C/c1ccc2c(c1)OCCCO2)c1ccccc1O,61.2% (active)
10,COc1ccc(-c2[nH]ncc2CN2CCC(OCc3ccccn3)CC2)c(F)c1,21.9%
11,CCOc1ccccc1N1CCN(C(=O)CCCc2nc3ccccc3s2)CC1,48.7%
12,Fc1ccc(N2CCN(Cc3cnc(Oc4ccc(Br)cc4)s3)CC2)cc1,14.7%
13,c1ccc(Nc2ccccn2)cc1,34.5%
14,CCOC(=O)c1c(-c2ccccc2)nc2ccccn12,99.1% (active)
15,COc1ccc(Cc2nnc(SC)[nH]c2=O)cc1,20.1%
16,O=S(=O)(CC(CN1CCCCC1)N1CCCCC1)c1ccc2ccccc2c1 (centres undefined),59.8% (active)
17,COc1ccc(-c2csc3ncnc(Oc4cccc5ccc(C)nc45)c23)cc1,71.4% (active)
18,CC1CCN(Cc2ccc(-c3nn[nH]n3)cc2)CC1,39.5%
19,CS(=O)(=O)N1N=C(c2ccco2)CC1c1ccc(Cl)cc1 (centres undefined),27.9%
20,C=CCNCCOCCSc1ccc(Cl)cc1,42.4%
21,c1ccc(-c2cccc(-c3ccccn3)n2)nc1,97.2% (active)
22,CN(C)CCN(Cc1ccccc1)c1nccc(N(C)C)c1C#N,26.8%

row,Structure (SMILES),inhibition
1,CC1(C)CC(=O)c2c(-c3cccs3)n[nH]c2C1,44.1%
2,CS/C(=N\S(=O)(=O)c1cccs1)Nc1ccc(Br)cc1F,68.3% (active)
3,CCCCCOc1ccc(Br)cc1/C(C)=N/NC1=NCCN1,78.4% (active)
4,CC(C)C(NS(=O)(=O)c1ccc2c(c1)oc(=O)n2C)C(=O)N1CCN(C2CCCCC2)CC1 (centres undefined),34.7%
5,CCn1nccc1C(=O)Nc1ccc(Cl)cn1,34.9%
6,CN(C)c1nc(N)nc(CSc2nnnn2-c2ccc(C(=O)O)cc2)n1,18.2%
7,Cc1n[nH]c(C)c1S(=O)(=O)N1CCN(C2CCCCC2)CC1,32.4%
8,CCOC(=O)c1c(C)[nH]c(C(=O)COC(=O)c2oc3ccccc3c2C)c1C,31.9%
9,CC(/C=N/NC(=O)c1c(Br)cnn1C)=C\c1ccccc1,56.6% (active)
10,CCOc1nc(-c2ccccc2Cl)ccc1C#N,45.4%
11,Clc1ccc(Nc2ccc(NCc3ccccc3)nn2)cc1,85.7% (active)
12,O=C(Nc1cccc(-c2nc3ncccc3o2)c1)c1cc2ccccc2o1,61.8% (active)
13,Cc1ccc(NCC(=O)Nc2c(C)n(C)n(-c3ccccc3)c2=O)cc1S(=O)(=O)N(C)C,10.7%
14,COc1cc2c(cc1NC(=S)Nc1ccccc1C)oc1ccccc12,45.5%
15,CNC(=O)c1ccsc1NC(=O)c1sc2ccccc2c1Cl,58.8% (active)
16,CCOC(=O)c1sc(NC(=O)Nc2cccc(Cl)c2)cc1C,19.4%
17,OCCNc1c2ccccc2nc2c(F)c(F)c(F)c(F)c12,23.1%
18,O=C(c1cnn2ccccc12)N1CCc2ccccc21,57.4% (active)
19,N#C/C(=C/c1cccs1)c1nc2ccccc2[nH]1,98.2% (active)
20,CCOC(=O)/C(=N\Nc1ccc(Cl)cc1)c1csc(Nc2ccccc2)n1,31.7%
21,Cc1cccc(C(=O)NCc2ccc(S(N)(=O)=O)cc2)c1[N+](=O)[O-],30.2%
22,COCCN(CCOC)c1ncnc2c1cnn2-c1ccc(Cl)cc1,69.3% (active)

row,Structure (SMILES),inhibition
1,COc1ccc(Cl)cc1C(=O)O/N=C(\N)c1ccc(Cl)cc1,43.9%
2,CCOC(=O)CCCNC(=O)COC(=O)c1ccc(O)cc1,35.5%
3,COC(=O)c1ccccc1NC(=O)CN1CCC(n2nnc3cc(F)ccc32)CC1,33.6%
4,Cc1cc(SC#N)cc(C)c1NC(=O)CCl,25.8%
5,O=C1CC(c2ccccc2Cl)CC(O)=C1C=Nc1ccccc1 (centres undefined),61.9% (active)
6,CCCc1cc(C(=O)Nc2ccc(F)cc2F)no1,46.5%
7,CCCn1nc(NC(=O)c2ccccn2)c2cc3cc(C)ccc3nc21,16.4%
8,Cc1ccc(Oc2ccccc2/C=N/O)cc1,51.9% (active)
9,O=C(COc1ccc(Br)cc1Br)NC(=S)Nc1cccc(CO)c1,59.8% (active)
10,CCN(CC)S(=O)(=O)c1cccc(C(=O)N[C@H](C(=O)O)C(C)C)c1,45.6%
11,CCN(CC)C1CC(=O)N(c2cccc(C)c2)C1=O (centres undefined),58% (active)
12,Cc1cc(C=C2C(=O)c3ccccc3C2=O)c(C)n1C,37.7%
13,COc1ccc(Nc2ccnc(Nc3ccc(OC)cc3)n2)cc1,64.2% (active)
14,CC(C)NCCCCOc1cccc(Br)c1,45.5%
15,COc1ccc(S(=O)(=O)N2CCOC2CNC(=O)C(=O)NCCCN2CCOCC2)cc1C (centres undefined),28.6%
16,S=C(NCCCc1ccccc1)Nc1ccc(Cl)cc1,95.5% (active)
17,O=C(NNC(=O)c1ccc(-c2ccccc2)cc1)Nc1ccc(F)cc1F,42.6%
18,Cc1c(N)c(C(C)(C)C)cc(C(C)(C)C)c1[N+](=O)[O-],35.1%
19,O=C1c2ccccc2C(Nc2ccc(Cl)cn2)N1Cc1ccccc1 (centres undefined),52.1% (active)
20,COc1cc(Br)cc(C=Nc2cccc(C(F)(F)F)c2)c1O,30%
